11 molecules from PubChem BioAssay (NCI) can be followed below.

Among the test systems are OVCAR-5 ovarian; OVCAR-4 ovarian; SK-OV-3 ovarian; HS 578T breast; NCI/ADR-RES ovarian; T-47D breast; BT-549 breast; MDA-MB-435 melanoma; SW-620 colon; MCF7 breast; HCT-116 colon; HCC-2998 colon; KM12 colon; IGROV1 ovarian; OVCAR-3 ovarian; OVCAR-8 ovarian.
What all share (experiment): NCI-60 one-dose screen, 48 h (100 = growth as untreated, 0 = no growth, -100 = all killed)
Conditions in all cases: 10 µM unless noted

The structures appear in SMILES notation. The panel holds about 83,000 compounds, 20% with a hit somewhere; the sample as a whole holds those more often.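 Single-dose data. Exposure time 48 hours. Values below 10 considered active.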 Unmarked numbers belong to inactive results. Active and inactive are the calls of the source.

As to `CSc1ncc2ncn(C3OC(CO)C(O)C3O)c2n1` (configuration not stated), the growth with OVCAR-5 ovarian is 156%; in the experiment with OVCAR-4 ovarian, 101%; in the experiment on SK-OV-3 ovarian, 104%; with HS 578T breast, 95.2%; in the experiment on NCI/ADR-RES ovarian, 143%; with T-47D breast, 101%. In addition, the growth with BT-549 breast was 118%; in the experiment with MDA-MB-435 melanoma, 104%; with SW-620 colon, 96.5%; in the experiment on MCF7 breast, 122%; in the experiment on HCT-116 colon, 102%; in the experiment on HCC-2998 colon it was 124%. In the experiment with KM12 colon, the growth is 113%.

As to `Cc1nn(-c2ccccc2)c2ncc3c(c12)C(=O)N(Cc1ccccc1)C3=O`, the growth in the experiment with OVCAR-5 ovarian is 63.6%; in the experiment with OVCAR-4 ovarian it was -57.8% (active); with SK-OV-3 ovarian it was 14.7%; in the experiment on IGROV1 ovarian it was 14.7%; with OVCAR-3 ovarian, 19.2%; with HS 578T breast, 22.7%. The growth in the experiment with NCI/ADR-RES ovarian is 42.1%; in the experiment with T-47D breast it was 43.4%; in the experiment on BT-549 breast, 76.4%; in the experiment with MDA-MB-435 melanoma, 90.7%; in the experiment on SW-620 colon, 61%; with MCF7 breast it was 58.8%. For the same molecule, the results for the growth with HCT-116 colon and in the experiment with KM12 colon were 10.5% and 85.8%, respectively.

`O=C1Cc2cc(CCn3cncn3)c(Cl)cc2N1`: the growth with OVCAR-5 ovarian was 87.4%; with OVCAR-4 ovarian, 86.8%; in the experiment on SK-OV-3 ovarian, 79.3%; in the experiment on IGROV1 ovarian it was 84.7%; with OVCAR-3 ovarian, 71.7%; with HS 578T breast, 28.6%. Besides, the growth was 52.9% with NCI/ADR-RES ovarian; 99.1% with T-47D breast; 68% with BT-549 breast; 34.4% with MDA-MB-435 melanoma; 54.2% with SW-620 colon; 29% in the experiment on MCF7 breast. The growth in the experiment on HCT-116 colon is 79%; in the experiment on HCC-2998 colon, 75.1%; in the experiment with KM12 colon, 36%.

As to `c1ccc(-c2nn[nH]n2)c(-c2ccc(CN3CCN(c4nsc5ccccc45)CC3)cc2)c1`, the growth in the experiment on OVCAR-5 ovarian was 96.8%; in the experiment on OVCAR-4 ovarian, 85.6%; in the experiment with SK-OV-3 ovarian, 105%; in the experiment on IGROV1 ovarian, 113%; in the experiment on OVCAR-3 ovarian, 91.4%; with HS 578T breast, 105%. Besides, the growth with NCI/ADR-RES ovarian is 92%; with T-47D breast, 68.7%; with BT-549 breast, 106%; in the experiment with MDA-MB-435 melanoma, 92.2%; with SW-620 colon it was 88.7%; in the experiment with MCF7 breast, 85.6%. The growth in the experiment with HCT-116 colon was 76.9%; with KM12 colon it was 101%.

With `Cc1nn(-c2ccc(Cl)cc2)c2nc3c(nc12)C(=O)C(=O)c1ccccc1-3`, the growth with OVCAR-5 ovarian was 95.9%; in the experiment on OVCAR-4 ovarian, 48.4%; with SK-OV-3 ovarian, 93.8%; in the experiment on IGROV1 ovarian, 59.1%; with OVCAR-3 ovarian, 2.92% (active); with HS 578T breast, 61.3%. Besides, the growth was 76.5% in the experiment on NCI/ADR-RES ovarian; 67.6% in the experiment with T-47D breast; 92.1% in the experiment with BT-549 breast; 97.7% with MDA-MB-435 melanoma; 67.2% in the experiment with SW-620 colon; 49.7% with MCF7 breast. In addition, the growth in the experiment with HCC-2998 colon was 66.6%; in the experiment on KM12 colon, 61.9%.

Regarding `CCCCC(C#N)C(N)=O` (configuration not stated), the growth is 106% with OVCAR-5 ovarian; 107% with OVCAR-4 ovarian; 98.1% in the experiment on SK-OV-3 ovarian; 113% in the experiment on IGROV1 ovarian; 108% in the experiment on OVCAR-3 ovarian; 101% with HS 578T breast. Moreover, the growth in the experiment with NCI/ADR-RES ovarian is 105%; in the experiment on T-47D breast, 100%; with BT-549 breast it was 114%; in the experiment on MDA-MB-435 melanoma, 114%; in the experiment on SW-620 colon, 111%; in the experiment with MCF7 breast, 97.7%. Also, the growth was 98.4% in the experiment with HCT-116 colon, 104% with HCC-2998 colon and 119% in the experiment on KM12 colon.

As to `COC(=O)[C@]1(CCSC)N[C@H](c2cn(-c3ccccc3)nc2C)[C@@H]2C(=O)N(c3ccc(C)cc3)C(=O)[C@@H]21`, the growth in the experiment with OVCAR-5 ovarian is 94.6%; in the experiment on SK-OV-3 ovarian, 98.5%; in the experiment on IGROV1 ovarian, 115%; in the experiment on OVCAR-3 ovarian, 114%; in the experiment on HS 578T breast, 103%; in the experiment with NCI/ADR-RES ovarian, 93.4%. Besides, the growth is 82.8% in the experiment with BT-549 breast; 105% with MDA-MB-435 melanoma; 106% in the experiment with SW-620 colon; 102% with MCF7 breast; 92.5% in the experiment on HCT-116 colon; 96.4% in the experiment with HCC-2998 colon. In addition, the growth in the experiment on KM12 colon is 104%.

In the case of `Cc1nn(-c2ccc(Cl)cc2)c2nc3c(nc12)C(=O)c1ccccc1-3`, the growth with OVCAR-5 ovarian is 90.8%; with OVCAR-4 ovarian, 34.5%; with SK-OV-3 ovarian, 32.7%; with IGROV1 ovarian, 77.3%; in the experiment with OVCAR-3 ovarian it was 62.8%; in the experiment with HS 578T breast it was 63.7%. Also, the growth in the experiment on NCI/ADR-RES ovarian was 62.9%; with T-47D breast, 73.7%; in the experiment with BT-549 breast, 82%; in the experiment on MDA-MB-435 melanoma it was 67.5%; in the experiment with SW-620 colon, 83.4%; in the experiment with MCF7 breast it was 49.1%. Further, the growth with HCT-116 colon was 39.9%; in the experiment on HCC-2998 colon, 52.5%; in the experiment with KM12 colon, 78.8%.

Take `Cc1c(C(N)=O)sc2c1c(=O)n(Cc1ccccc1)c1nnc(SCC(=O)Nc3ccc(Cl)cc3)n21`: the growth with OVCAR-5 ovarian was 64.9%; in the experiment on OVCAR-4 ovarian, -80.2% (active); in the experiment on SK-OV-3 ovarian it was 24.8%; with IGROV1 ovarian, 23.1%; in the experiment on OVCAR-3 ovarian, -3.77% (active); with HS 578T breast, 6.54% (active). Further, the growth was 82.2% in the experiment on NCI/ADR-RES ovarian; -23.9% (active) in the experiment on T-47D breast; 67.7% with BT-549 breast; 40.7% in the experiment with MDA-MB-435 melanoma; 35.6% with SW-620 colon; 31.6% with MCF7 breast. The growth with HCT-116 colon is 2.83% (active); in the experiment on HCC-2998 colon, 18.1%; in the experiment with KM12 colon it was 55.3%.

Consider `COC(=O)[C@]1(CCSC)N[C@H](c2cn(-c3ccccc3)nc2C)[C@@H]2C(=O)N(c3ccccc3)C(=O)[C@@H]21`, for which the growth is 104% with OVCAR-5 ovarian; 106% in the experiment with OVCAR-4 ovarian; 95.2% in the experiment on SK-OV-3 ovarian; 118% in the experiment on IGROV1 ovarian; 98.7% in the experiment with OVCAR-3 ovarian; 93.7% with HS 578T breast. The growth with NCI/ADR-RES ovarian was 91%; in the experiment on T-47D breast it was 108%; in the experiment with BT-549 breast it was 95.5%; in the experiment on MDA-MB-435 melanoma, 106%; in the experiment with SW-620 colon, 107%; with MCF7 breast, 98.5%. The growth in the experiment with HCT-116 colon is 98.3%; with HCC-2998 colon, 95.2%; in the experiment on KM12 colon, 107%.

Take `CCOC(Cc1c(N)[nH]c(=S)[nH]c1=O)OCC`: the growth in the experiment on OVCAR-8 ovarian was 96.2%; with OVCAR-5 ovarian, 93.9%; with SK-OV-3 ovarian, 107%; in the experiment on IGROV1 ovarian it was 104%; in the experiment on OVCAR-3 ovarian it was 120%; in the experiment with HS 578T breast, 120%. The growth is 102% with NCI/ADR-RES ovarian; 99% in the experiment on T-47D breast; 102% with BT-549 breast; 105% with SW-620 colon; 96.8% with MCF7 breast; 103% in the experiment on HCT-116 colon. For the same molecule, the growth in the experiment with HCC-2998 colon was 113%; with KM12 colon, 112%.
